Assay outcomes as filed in PubChem.
SW480 rerep: inducers of DNA re-replication in SW480 colon cancer cells; actives 1.8% (n = 340,000); SW480 DNA re-replication, Hoechst DNA content imaging, 48 h; Potency, µM (titrated, usually from 46.1 µM), without a hit: top-dose re-replication activation, actives largely listed as activators; AID 624297; also: potency is read from the fitted curve at half-maximal effect; % of control where 0% means no effect; nearly all actives have a fitted effect of over 55% in size
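Hoechst fluorescence of nuclei (405 nm excitation, 500-530 nm emission) measured by plate-scanning imager after 48 hr compound exposure at 37 C; re-replication scored as increased number of nuclei with elevated intensity.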
KB-V1 cytotox: KB-V1 MDR subline cytotoxicity | KB-V1 MDR cells viability, CellTiter-Glo, 72 h | Potency, µM (titrated, usually from 46.1 µM), most hits filed as cytotoxic | actives 3.4% (n = 400,000); also: potency is read from the fitted curve at half-maximal effect; % is scaled to controls: 0 for no effect and ±100 for the full control effect; nearly all actives have a fitted effect of over 60% in size
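Cells of the MDR subline KB-V1 are plated, dosed with compound at multiple concentrations, and incubated 72 h at 37 degrees C; CellTiter-Glo is then added and luminescence read after 10 min.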
IL-1B inflam inh: inhibitors of inflammasome signaling (IL-1 beta secretion); activity change, % at 57.5 µM; actives 4.7% (n = 360,000); THP-1 LPS/ATP IL-1B secretion, AlphaLISA, 16 h; active compounds read low; in the data active = activity change below about -50%; inconclusive = mostly about -30% to -49%; also: % is scaled to controls: 0 for no effect and ±100 for the full control effect
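Secreted IL-1B measured by AlphaLISA bead assay after 16 h compound exposure of THP-1 cells; compounds (final up to 57.5 uM) added 1 h before LPS (250 ng/mL) and ATP (1.25 mM) stimulation; lower signal means less secretion.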
MCF10A rereplic: induces DNA re-replication in MCF 10a normal breast cells; actives 2.9% (n = 350,000); Potency, µM (titrated, usually from 46.1 µM), inactives show top-dose activity, positive = re-replication, actives largely listed as activators; AID 624296; MCF 10A DNA re-replication, Hoechst nuclear intensity, 48 h; also: potency is read from the fitted curve at half-maximal effect; % of control where 0% means no effect; nearly all actives have a fitted effect of over 50% in size
KB-3-1 cytotox: kills parental KB-3-1 adenocarcinoma cells | KB-3-1 viability, CellTiter-Glo ATP luminescence, 72 h | Potency, µM (titrated, usually from 46.1 µM), hits mostly cytotoxic | actives 1.4% (n = 400,000); also: potency is read from the fitted curve at half-maximal effect; % is scaled to controls: 0 for no effect and ±100 for the full control effect; nearly all actives have a fitted effect of over 60% in size
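Multi-concentration cytotoxicity screen in KB-3-1 cells grown in DMEM lacking phenol red with 10% FBS. After 72 h at 37 °C with compound, ATP-dependent luminescence was recorded.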
Starred values were filed as active, the others as inactive; i = inactive; u = inconclusive; x = no result shown. Shown are actives, neighbours in structure and some others; about 9.9% of the full set was active somewhere. Unless noted, calls follow the shape of the dose curve; as a rule, active = well fitted curve in the direction sought with a large enough effect; inconclusive = small, poorly fitted or top-dose-only effect, or another doubt; inactive = no such curve, though single readings can be large; an effect the other way counts as inactive or inconclusive.

SMILES	SW480 rerep	KB-V1 cytotox	IL-1B inflam inh	MCF10A rereplic	KB-3-1 cytotox
COc1cccc(/C=N/NC(=O)c2ccncc2)c1OC(=O)c1ccc(Br)cc1	26.1%	i	82.9	14.6µM*	i
Cc1ccc2occ(C(c3nnnn3C3CCCC3)N3CCN(C(=O)c4ccco4)CC3)c(=O)c2c1 (stereo not given)	2.4%	i	-64.1*	-8.1%	i
COc1ccc(NC(=S)NC(=NS(=O)(=O)c2ccc(Cl)cc2)c2ccccc2)cc1	u	i	-0.4	u	20.6µM*
FC(F)(F)c1cccc(NC(=S)NCc2ccc(Cl)cc2)c1	7.3%	u	-155.0*	18.4µM*	u
CCCCC(=O)Nc1ccc(C(=O)c2ccccc2)cc1	-5.7%	i	-60.3*	6.3%	i
Cc1cc(C)cc(NC(=O)C2CCCN2/C=C/C(=O)C(F)(F)F)c1 (stereo not given)	-0.6%	u	23.1	-9.2%	i
O=C(O)CSc1nc(-c2ccc(Cl)cc2)nc2c1oc1ccccc12	164.9%	i	36.7	23.1µM*	i
CSc1ccc(C2NC(=O)c3ccccc3N2)cc1 (stereo not given)	9.2µM*	u	34.5	16.4µM*	u
CC(C)(C)NC(=O)NC(=O)CN1CCN(C(c2ccccc2)c2ccccc2)CC1	14.6%	20.6µM*	2.8	11.4%	i
O=C(C[n+]1cccc(/C=N/O)c1)N1CCCc2ccccc21	-11.0%	i	13.0	9.4%	i
O=C(CN1CCN(C(=O)CN2C(=O)NC3(CCCC3)C2=O)CC1)Nc1cccc(F)c1	-1.6%	i	19.5	0.3%	i
O=C(Cn1nnc2ccccc2c1=O)NCC1CCC(C(=O)O)CC1 (stereo not given)	-23.3%	i	-1.2	5.4%	i
C/C(=N\NC(=O)C1COc2ccccc2O1)c1ccccn1 (stereo not given)	13.8%	u	0.0	18.4µM*	u
COc1ccc(OC)c(N/C=C/C(=O)c2ccccc2)c1	10.5%	i	-7.4	u	i
COc1ccccc1-c1nc(CNC(=O)NC2CCCCC2)c(C)o1	x	i	x	x	i
O=CN1CCN(C(=O)Cc2ccc(Cl)cc2)CC1	x	i	7.1	x	i
CCc1c(C)sc(NC(=O)CN2CCN(C(=O)c3ccco3)CC2)c1C(=O)OC	-3.1%	i	-78.7*	14.7%	i
COc1ccc2oc(=O)c(-c3cn4ccc(C)cc4n3)cc2c1	u	i	87.7	14.6µM*	i
O=C(/C=C/c1ccccc1F)c1cccc([N+](=O)[O-])c1	85.6%	i	-9.1	20.6µM*	i
O=C1C=CC(=O)N1	4.6%	i	-12.0	66.3%	i
COc1cccc(-c2cc(NC(C)=O)c3ncc(-c4ccc(OC)c(OC)c4)n3c2)c1	x	i	-80.8*	x	i
CNc1cnn(-c2ccccc2)c(=O)c1Cl	-3.0%	i	3.6	-52.3%	i
CCOC(=O)N1CCC(NC(=O)c2ccc3c(c2)N=C(CC)c2cc(C)ccc2S3)CC1	u	u	28.3	u	7.31µM*
O=C(Nc1nnc(SCc2ccc(F)cc2)s1)c1ccc2c(c1)C(=O)N(c1ccccc1Cl)C2=O	-0.8%	i	9.6	0.5%	i
COc1ccc(C2c3c(-c4ccccc4O)n[nH]c3C(=O)N2Cc2ccco2)cc1 (stereo not given)	-55.9%	i	-74.8*	u	i
Cc1cc(/C=N/n2cnnc2)c(C)n1-c1ccccc1	-2.8%	5.8µM*	25.2	7.9%	3.26µM*
CCc1c(C)sc2c1CCN(Cc1ccccc1F)C2c1ccccc1 (stereo not given)	x	u	x	x	18.4µM*
Cc1ccc2nc(-c3ccccn3)[nH]c2c1	-0.3%	18.4µM*	-4.4	-14.9%	u
N=C1C(=O)OCC1c1ccccc1NC(=O)CN1CCOCC1 (stereo not given)	-91.0%	i	28.5	8.3%	i
O=C(NC(=S)Nc1ccccc1)c1cccs1	-2.0%	i	1.8	u	i
